Shown are actives, neighbours in structure and some others; about 2.8% of the full set was active somewhere.
PI5P4Ka inh – PI5P4K alpha (human) kinase inhibition | P48426 | PI5P4Kalpha enzyme, ADP-Glo luminescence, 60 min; stronger effect = lower value | max response, % | actives 1.2% (n = 330,000) | AID 652105; active = max response of -50% or lower; inconclusive = between -30% and -50%; inactive = -30% or higher; note: value at the top dose of about 77 µM
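Enzyme plus substrate dispensed, test compounds pinned in, then ATP (5 microM final) added. After 60 min at RT, ADP-Glo reagent 1 for 45 min and reagent 2 for 30 min preceded luminescence imaging.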
POLI inh – DNA polymerase iota (human) inhibition; Q9UNA4; Pol iota fluorescent replication assay, 10 min; Potency, µM (series often up to 115 µM), most hits filed as inhibitors; actives 1% (n = 390,000); AID 588590
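Pol iota at 10 nM preincubated 15 min with compounds at room temperature; reaction started with fluorescent substrate, 50 nM final. Fluorescence read kinetically at 0 and 10 min; buffer-only wells as negative control.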
Pol eta inh – blocks human DNA polymerase eta activity; recombinant Pol eta, fluorescent DNA replication assay; Q9Y253; AID 588591; actives 1.2% (n = 390,000); Potency, µM (doses to about 114 µM), hits mostly inhibitors
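Pol eta at 10 nM preincubated with compounds 15 min at room temperature; reaction started with fluorescent substrate (50 nM final) and read kinetically at 0 and 10 min.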
POLK inh – DNA polymerase kappa (human) inhibition | Q9UBT6 | purified Pol kappa, fluorescent DNA synthesis assay, 10 min | Potency, µM (top dose mostly 107 µM), hits mostly inhibitors | actives 0.53% (n = 400,000) | AID 588579
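Enzyme at 10 nM met test compounds for 15 min at room temperature. Substrate addition (50 nM final) began the reaction, which was monitored by fluorescence at 0 and 10 min.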
WRN inhibitor – WRN helicase (human) inhibition; Q14191; WRN helicase unwinding, fluorescent forked duplex, kinetic; Potency, µM (highest dose often 114 µM), usual class: inhibitors; actives 0.46% (n = 360,000); note: nearly all actives have a fitted effect of over 55% in size
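WRN at 20 nM final was preincubated with compound for 15 min at room temperature; reaction started with 100 nM forked duplex oligonucleotide carrying fluorophore and quencher plus 2 mM ATP (final). Unwinding followed kinetically by red fluorescence (ex 525/em 598 nm).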
POLB inh – DNA polymerase beta (human) inhibition; P06746; Pol beta primer extension/strand displacement, fluorescence kinetic; Potency, µM (highest dose often 114 µM), most hits filed as inhibitors; actives 1.3% (n = 340,000)
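Curves were derived by four-parameter Hill fits of normalized qHTS data. The kinetic fluorescent primer-extension read was taken at 0 and 10 min after 50 nM substrate, following a 15 min room-temperature preincubation of 10 nM enzyme with compounds.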
A number is an active result; . = inactive; ? = inconclusive; / = not tested or not shown; ! = a repeat was not active; [ ] = dose if it differs, or a comment. Unless noted, calls come from the whole dose curve; as a rule, active = well fitted curve in the direction sought with a large enough effect; inconclusive = small, poorly fitted or top-dose-only effect, or another doubt; inactive = no such curve, though single readings can be large; an effect the other way counts as inactive or inconclusive.

SMILES | PI5P4Ka inh | POLI inh | Pol eta inh | POLK inh | WRN inhibitor | POLB inh
COc1ccc(N=C2S/C(=C\c3ccc(OCC(=O)O)cc3)C(=O)N2CCc2c[nH]c3ccccc23)cc1 | -57 | ? | . | 16µM | ? | 4µM
COc1ccc(-c2nc(CSc3nncn4c3cc3occc34)c(C)o2)cc1 | / | ? | . | ? | / | 3.55µM
CC(C)(C)N=Cc1c(O)ccc2oc3c(c12)CCCC3 | . | ? | 39.8µM | . | .[11.6 µM] | .
O=S(=O)(Nc1nc2n(n1)C(c1ccc(F)cc1)C=C(c1ccccc1)N2)c1ccccc1 (stereo unspecified) | / | . | . | . | / | ?
COc1ccc(Br)cc1/C=C(\C(=O)O)c1ccc(S(=O)(=O)N2CCCC2)s1 | . | ? | 22µM | ? | ? | /
CCOc1ccc2nc(SCC(=O)c3ccc(O)cc3O)sc2c1 | . | ? | ? | ? | . | 35.5µM
Cc1ccc(NC(=O)COCc2cc(-c3cccs3)on2)cc1Cl | / | . | . | . | / | .
CC1C(=O)N(Cc2cn(Cc3ccco3)nn2)CCS(=O)(=O)N1Cc1ccc(-c2ccncc2)cc1 (stereo unspecified) | . | / | 50.1µM | / | .[11.6 µM] | /
Cc1ccc(C(=O)c2ccccc2C(=O)O)cc1C | . | . | . | . | . | .
COc1ccc(CC2=C(O)c3ccccc3C(=O)C2=O)cc1 | . | ? | . | . | . | .
O=Cc1[nH]c2ccccc2c1N(C(=O)CCl)c1ccccc1 | . | ? | 20µM | . | . | .
CC(=O)c1cccc(NC(=O)COC(=O)c2ccc(S(C)(=O)=O)c([N+](=O)[O-])c2)c1 | . | ? | 79.4µM | . | . | .
O=C(O)/C(=C\c1ccccc1Cl)c1ccc(S(=O)(=O)N2CCCCC2)s1 | . | ? | 50.1µM | . | . | ?
Cc1ccc(NS(=O)(=O)c2cc([N+](=O)[O-])ccc2NNC(=S)Nc2cc(C)ccc2C)c(C)c1 | . | . | . | . | . | .
CCOc1ccc2nc(N3C(=O)/C(=C/c4ccccc4)NC3=S)sc2c1 | -54.1 | . | ? | . | . | .
CCC(=O)N(CCC(c1ccc(C)cc1)c1ccco1)Cc1ccco1 (stereo unspecified) | . | 44.7µM | ? | ? | ? | 25.1µM
O=C(O)/C=C/C(=O)Nc1ccc(Oc2ccc(NC(=O)/C=C/C(=O)O)cc2)cc1 | / | / | / | / | / | 39.8µM
COc1cc(/C=N/NC(=O)c2ccc(-c3ccccc3)cc2)cc(OC)c1OC | . | ? | ? | ? | . | 35.5µM
CCCOc1ccc(C2C(C(=O)c3ccc(C)o3)=C(O)C(=O)N2Cc2ccco2)cc1 (stereo unspecified) | . | ? | . | . | . | 39.8µM
O=[N+]([O-])c1ccc(S(=O)Cc2ccccc2)c([N+](=O)[O-])c1 (stereo unspecified) | . | ? | . | . | 10µM | /
COc1cc(C(=O)N2CCC(O)(c3ccccc3)CC2)cc(OC)c1OC | . | . | . | . | . | .
CC1=C(C(=O)OCc2ccccc2)C(c2ccc(Br)cc2)NC(=O)N1CCCCCC(=O)O (stereo unspecified) | . | ? | . | . | . | /
Cc1cc(C)c(NC(=O)CSc2nnc(CNC(=O)c3ccco3)o2)c(C)c1 | . | . | . | . | . | .
CCS(=O)(=O)c1ccc2oc(SCC(=O)c3ccco3)nc2c1 | . | ? | 15.8µM | . | . | .
CN1CCN(c2ncc3ncc(=O)n(CCC#N)c3n2)CC1 | / | / | / | . | / | /
CS(=O)(=O)c1ccc(C(=O)OCC(=O)N2CC(=O)Nc3ccccc32)cc1[N+](=O)[O-] | / | 50.1µM | / | . | / | /

From PubChem
